# Screens from PubChem.
# An excerpt weighted towards active compounds, which were near 1.4% of everything screened.
# TSG101-PTAP inh: qHTS Assay for Iinhibitors of HIV-1 Budding by Blocking the Interaction of PTAP/TSG101; Potency, µM (highest dose often 115 µM), inactives show at the highest dose activity change, negative = inhibition, most hits filed as inhibitors; 340,000 tested, under 10 active; Tumor susceptibility gene 101 protein (Homo sapiens), Q99816; Fluorescence polarization, FITC-PTAP peptide / Tsg101 binding; active = well fitted inhibition curve with a large enough effect in the main read-out, with a control signal flat, not every such curve was filed as active; inconclusive = small, poorly fitted or top-dose-only effect, or effect the other way, or a change in a side signal; inactive = no such curve, though single readings can be large or run the other way; also: potency is read from the fitted curve at half-maximal effect; % of control where 0% means no effect
#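 Steps: Tsg101 binding domain dispensed (10 uM final), compounds pinned in DMSO, FITC-labeled PTAP-motif peptide added (50 nM final); after 20 min binding at room temperature, polarization measured.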
# pAkt inh: HTS Assay for Inhibitors of Akt Phophorylation: Primary Screen; Neuro2A IGF-stimulated pAkt S473 HTRF, 20 min; hits give low values; activity change, % for hits at 50 µM; hit rate 0.32% among 360,000; AID 651550, 2012; in the data active = activity change below about -80%; inconclusive = mostly about -51% to -80%; also: % is scaled to controls: 0 for no effect and ±100 for the full control effect
#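 Neuro2A cells (4,500/well, DMEM with 0.5% FBS) were treated with compound at a single 50 µM final concentration, stimulated with 6 nM IGF for 20 min at 37 °C, and lysed. Phospho-Akt Ser473 was read by HTRF as 665/615 ratio ×10^4.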
# ASM inhibitor: Inhibitors of Secretory Acid Sphingomyelinase (S-ASM): qHTS; Sphingomyelin phosphodiesterase (Homo sapiens), P17405; placental ASM, HMU-PC fluorogenic substrate, 60 min; Potency, µM (doses to about 57.5 µM), for the others: at the highest dose activity change, negative = inhibition, actives largely listed as inhibitors; hit rate 0.006% among 340,000; AID 504937, 2011; also: potency is read from the fitted curve at half-maximal effect
#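 Human placenta-derived ASM enzyme was preincubated with compound for 10 minutes at room temperature, then given fluorogenic substrate HMU-PC0 (9 uM final) for 60 minutes at 37 °C; a pH 10 stop preceded fluorescence reading at Ex 386/Em 447 nm.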
# Vif-APOBEC3G blk: qHTS for Inhibitors of Vif-A3G Interactions: qHTS. hit rate 0.076% among 410,000. HeLa A3G-eYFP + Vif (tagged APOBEC3G with the HIV-1 protein that degrades it), YFP fluorescence, overnight. DNA dC->dU-editing enzyme APOBEC-3G (Homo sapiens), Q9HC16. AID 602310, 2012. Potency, µM (doses to about 46.1 µM), for inactives: top-dose activity, negative = active, usual class: inhibitors; also: potency is read from the fitted curve at half-maximal effect; % is scaled to controls: 0 for no effect and ±100 for the full control effect; nearly all actives have a fitted effect of over 60% in size
# Target sequence (Q9HC16 whole entry, looked up): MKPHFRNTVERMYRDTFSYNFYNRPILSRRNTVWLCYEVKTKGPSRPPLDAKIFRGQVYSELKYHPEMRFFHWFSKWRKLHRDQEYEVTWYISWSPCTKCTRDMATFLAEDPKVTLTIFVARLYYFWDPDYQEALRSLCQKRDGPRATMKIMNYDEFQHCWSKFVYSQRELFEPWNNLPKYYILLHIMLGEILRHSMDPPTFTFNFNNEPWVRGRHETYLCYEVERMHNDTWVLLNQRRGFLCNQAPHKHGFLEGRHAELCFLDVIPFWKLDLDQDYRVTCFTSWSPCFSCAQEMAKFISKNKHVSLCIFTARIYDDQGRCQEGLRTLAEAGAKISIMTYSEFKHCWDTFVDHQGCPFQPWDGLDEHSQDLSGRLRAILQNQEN
#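 HeLa cells stably expressing Vif and C-terminally eYFP-tagged A3G, seeded overnight at 37 deg C, then exposed to compound by pintool overnight at 37 deg C. Rise in yellow fluorescence (Ex 488/Em 500-530, Acumen) marks blocked Vif-driven A3G degradation.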
# Vif-A3F inh: qHTS for Inhibitors of Vif-A3F Interactions: qHTS | HeLa A3F-eYFP + Vif (tagged APOBEC3F with the HIV-1 protein that degrades it), YFP fluorescence increase | Potency, µM (series often up to 46.1 µM), without a hit: top-dose activity, negative = active | hit rate 0.2% among 390,000 | AID 602313, 2012; also: potency is read from the fitted curve at half-maximal effect; % of control where 0% means no effect; nearly all actives have a fitted effect of over 65% in size
#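 HeLa cells stably expressing Vif plus C-terminally eYFP-tagged A3F were seeded, incubated overnight at 37 deg C, dosed with compound, incubated overnight again at 37 deg C. Yellow fluorescence (Ex 488/Em 500-530) reported blocked Vif-mediated A3F-eYFP degradation.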
# 12-LOX inh: Primary qHTS assay for inhibitors of human arachidonate 12S-lipoxygenase (ALOX12): Round 2; Polyunsaturated fatty acid lipoxygenase ALOX12 (Homo sapiens), P18054; purified 12hLO, xylenol orange hydroperoxide absorbance; Potency, µM (top dose mostly 108 µM), inactives show at the top dose activity change, negative = inhibition, usual class: inhibitors; hit rate 1.1% among 580,000; AID 1671190, 2021; also: potency is read from the fitted curve at half-maximal effect; % is scaled to controls: 0 for no effect and ±100 for the full control effect
#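 Purified human 12hLO at 150 nM in 25 mM Hepes, 0.01% Triton X-100, pH 7.0, preincubated 15 min at room temperature with compound. Reaction started with 40 uM arachidonic acid, 30 min at room temperature. Hydroperoxide measured by Fe-xylenol orange, 573/405 nm absorbance ratio.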
# The depositor's hits bear a star; i = inactive; ? = inconclusive; / = not tested or not shown. Unless noted, calls follow the shape of the dose curve; as a rule, active = well fitted curve in the direction sought with a large enough effect; inconclusive = small, poorly fitted or top-dose-only effect, or another doubt; inactive = no such curve, though single readings can be large; an effect the other way counts as inactive or inconclusive.
SMILES,TSG101-PTAP inh,pAkt inh,ASM inhibitor,Vif-APOBEC3G blk,Vif-A3F inh,12-LOX inh
CCOC(=O)c1ccc(C(=O)OCC)nc1,-3%,-106%*,2%,1%,0%,0%
CC1CCCC/C1=N\NC(=S)Nc1ccccc1 (stereo unspecified),0%,i,-4%,0%,?,?
CC(=O)c1ccccc1NC(=O)COc1ccccc1C(N)=O,/,/,/,/,/,3%
Cc1nnc(SCC(=O)NCCc2ccco2)c2nn(-c3ccc(Cl)cc3)c(C)c12,/,/,/,/,/,32µM*
O=c1cc(-c2c(O)c3ccccc3n(Cc3ccccc3)c2=O)[nH][nH]1,-2%,i,0%,-1%,-1%,25µM*
O=c1oc(-c2ccc(O)c(O)c2)cc2cccc(O)c12,-3%,i,70%,-24%,-5%,4.5µM*
CCN1CCN(c2ccc(NC(=O)c3cc(Cl)ccc3OC)cc2)CC1,/,/,/,/,/,-26%
C[C@]12C[C@H](O)[C@@H]3c4ccc(O)cc4CC[C@H]3[C@@H]1CCC2=O,/,/,/,/,/,-10%
NC(=S)N/N=C1\CC(c2ccc3c(c2)OCCCO3)Oc2ccc(F)cc21 (stereo unspecified),-5%,i,-7%,0%,?,6.3µM*
O=[N+]([O-])c1ccc(Cl)cc1CN1CCCCCC1,-4%,i,1%,3%,-18%,5µM*
COc1ccc(CCC2CCN(C(=O)C3CCN(S(=O)(=O)c4ccc(C)cc4C)CC3)CC2)cc1,/,/,/,/,/,-1%
O=C(c1ccccc1)C1CCN(C(=O)/C=C/c2ccc(F)cc2)CC1,/,/,/,/,/,-29%
C=CCOC(=O)C1=C[C@H](c2cn(C(C)=O)c3ccccc23)C[C@H](OCc2ccc(CO)cc2)O1,0%,i,-3%,-7%,1%,40µM*
CCCCCCCCCCS(=O)(=O)CCCCCl,/,/,/,/,/,-21%
O=C(CSc1nnc2ccccn12)c1ccc(F)cc1,/,/,/,/,/,95%
COc1ccc(CC(=O)N2N=C(c3cccc(Br)c3)CC2(O)C(F)(F)F)cc1 (stereo unspecified),/,/,/,/,/,14µM*
CCCCCCC(C)NC(=O)N1CCN(c2ncc(C(F)(F)F)cc2Cl)CC1 (stereo unspecified),/,/,/,/,/,12%
CCN1/C(=C/c2ccc3cc(C)ccc3[n+]2CC)Sc2cc(C)ccc21,14%,i,-18%,4%,?,35µM*
CC1(C)CC(=O)C2=C(C1)OC(c1ccccc1)(C(C)(C)C)NC2=O (stereo unspecified),/,/,/,/,/,-1%
COc1ccccc1NC(=O)Cc1csc(NC(=S)Nc2ccc(C)cc2)n1,-10%,i,-2%,4%,-6%,10µM*
CC[N+]1(CC)CC2CCC(C)(C1)C2(C)C (stereo unspecified),-8%,i,-1%,2%,-12%,45µM*
CCCCNS(=O)(=O)c1cc(-c2n[nH]c(=O)c3ccccc23)ccc1C,/,/,/,/,/,-20%
NN=C1c2ccccc2C(=O)C1C(=O)C(c1ccccc1)c1ccccc1 (stereo unspecified),4%,i,-18%,11µM*,i,?
Cc1ccc2[nH]c(C(=O)NCc3ccco3)cc2c1,/,/,/,/,/,-9%
CCNC(=S)NCc1ccc(Cl)cc1,-6%,i,4%,1%,0%,0%
CC(C)(C)c1ccc(C(=O)NC(=S)Nc2nc3c(s2)CCCC3)cc1,-7%,i,-3%,-3%,0%,45µM*
CC(=O)Nc1ccc(Sc2ccccc2C(=O)O)cn1,-4%,i,0%,0%,-4%,2µM*
